Outcome and AC50 data for five molecules are collected here from PubChem BioAssay (EPA / NIEHS).

Calls of active or inactive are those of the source. Rule for the calls: active = hit-call score of the fitted dose curve at least 0.9, where 1 is the maximum; inactive = score below 0.9.

Read-out in test [1]: Forkhead box O1 (FOXO1), FOXO1 (gene 2308)
Nature of the test: LTEA_HepaRG_FOXO1: Life Technologies and Expression Analysis (LTEA) Assay for Forkhead box O1 (FOXO1) using HepaRG (AID 2283456). The following applies: mRNA level, 48 h; actives raise or lower the signal. An outline of the steps: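 Using one lot of HepaRG hepatic cells kept in 0.5% DMSO, the team applied test chemicals in duplicate, half-log dilutions from 100 uM, for 48 h. Expression, normalised to ACTB/GAPDH/POLR2A, was compared with vehicle in either direction.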

Read-out in test [2]: growth arrest and DNA damage 45 (GADD45A), GADD45A (gene 1647)
Put plainly: LTEA_HepaRG_GADD45A: Life Technologies and Expression Analysis (LTEA) Assay for growth arrest and DNA damage 45 (GADD45A) using HepaRG (AID 2283458). The following applies: mRNA level, 48 h; actives raise or lower the signal. The essentials:
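Eight-point concentration-response in HepaRG cells: 48 h chemical exposure, 0.5% DMSO vehicle, top dose 100 uM. Normalized qRT-PCR mRNA readout with bidirectional fitting relative to DMSO.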

Read-out in test [3]: Forkhead box O3 (FOXO3), FOXO3 (gene 2309)
Put plainly: LTEA_HepaRG_FOXO3: Life Technologies and Expression Analysis (LTEA) Assay for Forkhead box O3 (FOXO3) using HepaRG (AID 2283459). The following applies: mRNA level, 48 h; actives raise or lower the signal. The essentials:
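Gene-expression endpoint: FOXO3 transcript level by qRT-PCR in HepaRG cultures treated 48 h with chemicals up to 100 uM (half-log, 0.5% DMSO vehicle).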

Read-out in test [4]: ABC Transporter (ABCB1), ABCB1 (gene 5243)
Put plainly: LTEA_HepaRG_ABCB1: Life Technologies and Expression Analysis (LTEA) Assay for ABC Transporter (ABCB1) using HepaRG (AID 2283460). The following applies: mRNA level, 48 h; actives raise or lower the signal. An outline of the steps:
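Human liver HepaRG line treated 48 h with up to 100 uM compound (eight half-log points, 0.5% DMSO); ABCB1 mRNA change fitted bidirectionally against DMSO controls.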

Read-out in test [5]: growth arrest and DNA damage 45 (GADD45B), GADD45B (gene 4616)
Nature of the test: LTEA_HepaRG_GADD45B: Life Technologies and Expression Analysis (LTEA) Assay for growth arrest and DNA damage 45 (GADD45B) using HepaRG (AID 2283461). The following applies: mRNA level, 48 h; actives raise or lower the signal. An outline of the steps:
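Differentiated HepaRG cells, plated 48 h then switched to serum-free induction medium, were exposed 48 h in duplicate to eight half-log concentrations from 100 uM in 0.5% DMSO; mRNA quantified by qRT-PCR, normalized to ACTB/GAPDH/POLR2A, bidirectional fit versus DMSO.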

Read-out in test [6]: ABC Transporter (ABCC3), ABCC3 (gene 8714)
Put plainly: LTEA_HepaRG_ABCC3: Life Technologies and Expression Analysis (LTEA) Assay for ABC Transporter (ABCC3) using HepaRG (AID 2283462). The note with it: mRNA level, 48 h; actives raise or lower the signal. An outline of the steps:
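HepaRG cells in serum-free induction medium were exposed for 48 h in duplicate to 8-point half-log concentrations topping at 100 uM in 0.5% DMSO. ABCC3 mRNA was measured by qRT-PCR normalized to ACTB, GAPDH and POLR2A, with bidirectional fitting versus DMSO.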

Read-out in test [7]: ABC Transporter (ABCB11), ABCB11 (gene 8647)
Put plainly: LTEA_HepaRG_ABCB11: Life Technologies and Expression Analysis (LTEA) Assay for ABC Transporter (ABCB11) using HepaRG (AID 2283463). The note with it: mRNA level, 48 h; actives raise or lower the signal. The essentials: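 Using HepaRG cultures held in 0.5% DMSO, chemicals were tested at half-log dilutions from 100 uM for 48 h. Induction or suppression of ABCB11 mRNA, normalized to ACTB, GAPDH and POLR2A, was fitted bidirectionally against vehicle.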

Read-out in test [8]: ABC Transporter (ABCC2), ABCC2 (gene 1244)
Nature of the test: LTEA_HepaRG_ABCC2: Life Technologies and Expression Analysis (LTEA) Assay for ABC Transporter (ABCC2) using HepaRG (AID 2283464). The following applies: mRNA level, 48 h; actives raise or lower the signal. The essentials:
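HepaRG cells were plated 48 h, switched to serum-free induction medium, then exposed in duplicate for 48 h to 8 concentrations (top 100 uM, half-log steps, 0.5% DMSO). ABCC2 mRNA was measured by qRT-PCR normalized to ACTB/GAPDH/POLR2A; bidirectional fitting versus DMSO.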

Read-out in test [9]: Broad substrate specificity ATP-binding cassette transporter ABCG2 (Homo sapiens) (UniProt Q9UNQ0)
Put plainly: LTEA_HepaRG_ABCG2: Life Technologies and Expression Analysis (LTEA) Assay for ABC Transporter (ABCG2) using HepaRG (AID 2283465). The note with it: mRNA level, 48 h; actives raise or lower the signal. An outline of the steps:
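Gene expression of ABCG2 in HepaRG liver cells is quantified by qRT-PCR following 48 h exposure across an eight-point series topping at 100 uM. Values come from bidirectional fitting relative to DMSO vehicle.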

Read-out in test [10]: ATP-citrate lyase (ACLY), ACLY (gene 47)
Nature of the test: LTEA_HepaRG_ACLY: Life Technologies and Expression Analysis (LTEA) Assay for ATP-citrate lyase (ACLY) using HepaRG (AID 2283466). The note with it: mRNA level, 48 h; actives raise or lower the signal. An outline of the steps: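 ACLY expression changes in human HepaRG liver cells are quantified by qRT-PCR after 48 h exposure to test chemicals (maximum 100 uM, half-log steps). Values are fitted in both directions relative to 0.5% DMSO vehicle.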

Read-out in test [11]: Peroxisomal acyl-coenzyme A oxidase 1 (ACOX1) gene, ACOX1 (gene 51)
Put plainly: LTEA_HepaRG_ACOX1: Life Technologies and Expression Analysis (LTEA) Assay for Peroxisomal acyl-coenzyme A oxidase 1 (ACOX1) gene using HepaRG (AID 2283467). The note with it: mRNA level, 48 h; actives raise or lower the signal. The essentials:
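Human HepaRG hepatic cultures, 48 h treatment with test chemicals up to 100 uM. ACOX1 expression read by qRT-PCR relative to 0.5% DMSO vehicle.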

Read-out in test [12]: Alkaline Phosphatase, Placental (ALPP) gene, ALPP (gene 250)
Nature of the test: LTEA_HepaRG_ALPP: Life Technologies and Expression Analysis (LTEA) Assay for Alkaline Phosphatase, Placental (ALPP) gene using HepaRG (AID 2283468). The following applies: mRNA level, 48 h; actives raise or lower the signal. The essentials: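 Differentiated human HepaRG cells were plated and cultured 48 h, then exposed in duplicate for 48 h in serum-free induction medium to eight half-log concentrations from 100 uM in 0.5% DMSO. ALPP mRNA was measured by TaqMan qRT-PCR, normalized to ACTB, GAPDH, POLR2A.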

Read-out in test [13]: Bcl-2 (BAD) gene, BAD (gene 572)
Put plainly: LTEA_HepaRG_BAD: Life Technologies and Expression Analysis (LTEA) Assay for Bcl-2 (BAD) gene using HepaRG (AID 2283469). The note with it: mRNA level, 48 h; actives raise or lower the signal. The essentials:
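Activity values reflect up- or down-regulation of BAD mRNA in human HepaRG hepatic cells treated 48 h in serum-free medium, with eight-point half-log dosing capped at 100 uM and 0.5% DMSO vehicle.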

Read-out in test [14]: Bcl-2 (BAX) gene, BAX (gene 581)
Nature of the test: LTEA_HepaRG_BAX: Life Technologies and Expression Analysis (LTEA) Assay for Bcl-2 (BAX) gene using HepaRG (AID 2283470). The note with it: mRNA level, 48 h; actives raise or lower the signal. An outline of the steps:
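Human HepaRG cells treated in duplicate for 48 h across eight concentrations (max 100 uM, 0.5% DMSO); BAX expression measured by qRT-PCR.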

Read-out in test [15]: adenosine kinase (ADK) gene, ADK (gene 132)
Nature of the test: LTEA_HepaRG_ADK: Life Technologies and Expression Analysis (LTEA) Assay for adenosine kinase (ADK) gene using HepaRG (AID 2283471). The following applies: mRNA level, 48 h; actives raise or lower the signal. The essentials: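 HepaRG (human liver), 48 h chemical exposure, 8-pt half-log series, top 100 uM, 0.5% DMSO vehicle. Readout: ADK mRNA by qRT-PCR vs housekeeping genes; bidirectional curve fit relative to DMSO baseline.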

Read-out in test [16]: Alpha-fetoprotein (AFP) gene, AFP (gene 174)
Nature of the test: LTEA_HepaRG_AFP: Life Technologies and Expression Analysis (LTEA) Assay for Alpha-fetoprotein (AFP) gene using HepaRG (AID 2283472). The note with it: mRNA level, 48 h; actives raise or lower the signal. The essentials:
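Measures AFP mRNA change in HepaRG after 48 h chemical exposure (8 half-log concentrations, highest 100 uM, 0.5% DMSO). Fold change relative to DMSO, fitted in both directions.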

Read-out in another test: BCL2L11 (gene 10018)
Nature of the test: LTEA_HepaRG_BCL2L11: Life Technologies and Expression Analysis (LTEA) Assay for Bcl-2 (BCL2L11) gene using HepaRG (AID 2283473). The note with it: mRNA level, 48 h; actives raise or lower the signal. The essentials: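 Differentiated human HepaRG cells in serum-free induction medium were exposed in duplicate for 48 h to eight concentrations (top 100 uM, half-log steps, 0.5% DMSO). BCL2L11 mRNA was quantified by TaqMan qRT-PCR, normalized to ACTB/GAPDH/POLR2A, bidirectional fit versus DMSO.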

Read-out in test [17]: Apoptosis regulator Bcl-2 (Homo sapiens) (UniProt P10415)
Put plainly: LTEA_HepaRG_BCL2: Life Technologies and Expression Analysis (LTEA) Assay for Bcl-2 gene using HepaRG (AID 2283475). The following applies: mRNA level, 48 h; actives raise or lower the signal. The essentials:
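Each chemical was tested in duplicate on HepaRG cultures held in serum-free induction medium for 48 h, highest concentration 100 uM with half-log dilutions. Transcript levels came from multiplexed qRT-PCR, normalised to housekeeping genes; activity was scored in either direction relative to DMSO.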

Read-out in test [18]: Bcl-2 (BID) gene, BID (gene 637)
Put plainly: LTEA_HepaRG_BID: Life Technologies and Expression Analysis (LTEA) Assay for Bcl-2 (BID) gene using HepaRG (AID 2283476). The note with it: mRNA level, 48 h; actives raise or lower the signal. The essentials: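 Assay used HepaRG hepatic cells treated 48 h in serum-free medium with half-log dilutions from 100 uM. Endpoint: BID mRNA, qRT-PCR, normalized to ACTB/GAPDH/POLR2A.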

The nature of test [19]: CEETOX_H295R_TESTO: CeeTox H295R High-throughput Steroidogenesis Assay for Testosterone (TESTO) (AID 2283457).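 For AC50: cells exposed to chemicals for 48 h before medium collection.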 The note with it: actives raise or lower the signal. An outline of the steps:
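H295R human adrenal cells in DMEM/F12 with ITS+ and Nu-Serum, exposed to chemicals for 48 h. Testosterone in medium measured by MTBE extraction, reverse-phase HPLC-MS/MS; bidirectional fit versus DMSO baseline. MTT viability checked in same wells.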

The term AC50 denotes the concentration at which the activity in the assay is half-maximal.

Sequence of Apoptosis regulator Bcl-2 (Homo sapiens) (P10415 whole entry, looked up): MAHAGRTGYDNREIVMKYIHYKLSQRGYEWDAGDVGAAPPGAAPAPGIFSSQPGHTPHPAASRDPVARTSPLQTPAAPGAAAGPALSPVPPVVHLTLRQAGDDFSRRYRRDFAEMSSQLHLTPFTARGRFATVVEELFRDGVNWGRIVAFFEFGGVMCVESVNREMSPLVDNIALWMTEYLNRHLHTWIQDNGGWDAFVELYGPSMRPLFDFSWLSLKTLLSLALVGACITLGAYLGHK
Sequence of Broad substrate specificity ATP-binding cassette transporter ABCG2 (Homo sapiens) (Q9UNQ0 whole entry, looked up): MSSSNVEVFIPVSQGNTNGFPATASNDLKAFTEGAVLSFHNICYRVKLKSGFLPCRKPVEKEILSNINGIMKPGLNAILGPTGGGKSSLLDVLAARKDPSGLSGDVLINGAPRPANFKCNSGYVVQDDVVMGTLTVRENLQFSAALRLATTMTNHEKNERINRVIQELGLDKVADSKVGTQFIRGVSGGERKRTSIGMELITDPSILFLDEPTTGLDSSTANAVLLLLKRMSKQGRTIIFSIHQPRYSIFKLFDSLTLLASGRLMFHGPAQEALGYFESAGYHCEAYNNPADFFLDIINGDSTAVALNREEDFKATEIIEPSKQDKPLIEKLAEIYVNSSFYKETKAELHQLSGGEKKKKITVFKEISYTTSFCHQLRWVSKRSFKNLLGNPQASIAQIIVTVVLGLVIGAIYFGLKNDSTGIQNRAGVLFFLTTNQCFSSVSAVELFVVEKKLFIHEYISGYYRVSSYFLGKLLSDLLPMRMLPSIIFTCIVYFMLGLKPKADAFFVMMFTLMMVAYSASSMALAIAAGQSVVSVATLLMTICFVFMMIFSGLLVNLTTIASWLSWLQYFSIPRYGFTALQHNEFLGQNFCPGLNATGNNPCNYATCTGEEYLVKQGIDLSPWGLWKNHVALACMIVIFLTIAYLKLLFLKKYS

`O=C(O)C(F)(F)C(F)(F)C(F)(F)C(F)(F)C(F)(F)C(F)(F)C(F)(F)C(F)(F)C(F)(F)C(F)(F)F`: the result in test [1], in test [2], in test [4], in test [5], in [6] and in [8] was inactive. Also, the call in [9], in test [10], in test [11], in [12], in test [13] and in test [14] was inactive. Moreover, the outcome in test [15], in [16], in test [17] and in test [18] was inactive. In addition, the figures for the AC50 (in test [3]; in test [7]; in the test with BCL2L11 (gene 10018)) were 47.8 µM (active), 13.7 µM (active) and 47.8 µM (active), respectively.

On to `CC12CC1(C)C(=O)N(c1cc(Cl)cc(Cl)c1)C2=O` (stereo unspecified), for which the molecule was called inactive in test [1], in test [3], in [5], in test [6], in test [8] and in test [9]. The result (in test [10]; in test [12]; in test [13]; in [14]; in test [15]; in the test with BCL2L11 (gene 10018)) was inactive. Also, the molecule was classed as inactive in [17] and in test [18]. In addition, the AC50 in test [19] is 25.4 µM (active); in [4], 8.58 µM (active); in test [7], 6.92 µM (active); in test [11], 13.1 µM (active); in test [16], 25.8 µM (active).

Regarding `CCC(=O)C(CC(C)N(C)C)(c1ccccc1)c1ccccc1` (stereo unspecified), the result in test [1], in [2], in test [3], in test [4], in test [5] and in [7] was inactive. Also, the result in test [8], in test [9], in test [10], in test [11], in test [12] and in test [13] was inactive. Besides, the call (in [14]; in [15]; with BCL2L11 (gene 10018); in test [17]; in test [18]) was inactive. Further, the AC50 in test [6] and in test [16] was 36.2 µM (active) in each case.

As for `CC(C)(C)c1cc(O)ccc1O`, the molecule was classed as inactive in [1], in [2], in test [3], in [4], in test [5] and in [7]. Also, the result in [8], in test [9], in test [10], in test [11], in test [12] and in test [13] was inactive. The result (in test [14]; in test [15]; in test [16]; with BCL2L11 (gene 10018); in test [17]; in [18]) was inactive.

For the molecule `CN(CCCC(=O)c1cccnc1)N=O`, in test [19], the molecule was classed as inactive.
